Data taken from publication PMC8384837, “Expanding the binding specificity for RNA recognition by a PUF domain”.

How the values were obtained:
Test in all cases: yeast three-hybrid, YBZ-1, SC-Leu-His + 0.5 mM 3-AT, 4 days
Conditions in all cases: tags: N-Gal4 AD-HA kept; label: inside an RPR1-promoter hybrid RNA with tandem MS2 sites; ssRNA
[1] = target: PUM1 PUF domain R3-RTC (Homo sapiens, UniProt Q14671 828-1176, C935R;R936T;Q939C)
Outline: (§1)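 The interaction score is the log change in variant frequency from input to selection. Scores were computed in log2 with a pseudocount of 1 for absent variants, using Illumina sequencing of PCR-amplified repeat regions. The input came from four days on SC-Leu and the selection from four days on SC-Leu-His + 0.5 mM 3-AT. The cells were strain YBZ-1 (LexA–MS2 coat fusion, HIS3 reporter) co-expressing Pumilio-1 PUF domain libraries and matching RNA elements from a centromeric plasmid.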

[2] = target: T1, PUM1 PUF domain R6-AWG (Homo sapiens, UniProt Q14671 828-1176, N1043A;Y1044W;Q1047G)
T1 sequence: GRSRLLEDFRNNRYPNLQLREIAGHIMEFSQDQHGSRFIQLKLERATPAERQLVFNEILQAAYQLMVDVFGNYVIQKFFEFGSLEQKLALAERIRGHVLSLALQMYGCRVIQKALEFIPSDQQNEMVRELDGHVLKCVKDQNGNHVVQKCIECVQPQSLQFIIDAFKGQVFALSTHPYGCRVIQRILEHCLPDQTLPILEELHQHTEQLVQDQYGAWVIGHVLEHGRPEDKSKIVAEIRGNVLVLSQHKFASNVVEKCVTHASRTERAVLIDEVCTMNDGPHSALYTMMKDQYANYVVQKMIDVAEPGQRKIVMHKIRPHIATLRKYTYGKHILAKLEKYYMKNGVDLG
Outline: as §1

[3] = target: PUM1 PUF domain R8-RYD (Homo sapiens, UniProt Q14671 828-1176, N1122R;Q1126D)
Outline: as §1

[4] = target: PUM1 PUF domain R8-LHR (Homo sapiens, UniProt Q14671 828-1176, N1122L;Y1123H;Q1126R)
Outline: as §1

[5] = target: PUM1 PUF domain R8-DYC (Homo sapiens, UniProt Q14671 828-1176, N1122D;Q1126C)
Outline: as §1

[6] = target: PUM1 PUF domain R5-CHM (Homo sapiens, UniProt Q14671 828-1176, R1008H;Q1011M)
Outline: as §1

[7] = target: PUM1 PUF domain R2-QWL (Homo sapiens, UniProt Q14671 828-1176, N899Q;Y900W;Q903L)
Outline: as §1

[8] = target: PUM1 PUF domain R2-RKV (Homo sapiens, UniProt Q14671 828-1176, N899R;Y900K;Q903V)
Outline: as §1

Question: How did the binding signal [1] turn out when “GGCUAGAACUAGUGGAUCCCCCGGCGCCCGGCGGCUCGAGCCCGGGUAAGUGUAAUUAGUCUGCAUGCCGCCGGGCGCCAUGCCUGCAGGUCGACUCUAGAAAACAUG” was run?
Answer: Its binding signal is 3.59 log2 enrichment (interaction score).

Question: For “GGCUAGAACUAGUGGAUCCCCCGGCGCCCGGCGGCUCGAGCCCGGGUAAGUGAAAAUAGUCUGCAUGCCGCCGGGCGCCAUGCCUGCAGGUCGACUCUAGAAAACAUG”, which binding signal [2] is on record?
Answer: Its binding signal is 2.57 log2 enrichment (interaction score).

Question: Which binding signal [3] does the source give for “GGCUAGAACUAGUGGAUCCCCCGGCGCCCGGCGGCUCGAGCCCGGGUAAGCGUAAAUAGUCUGCAUGCCGCCGGGCGCCAUGCCUGCAGGUCGACUCUAGAAAACAUG” here?
Answer: Its binding signal is 4.23 log2 enrichment (interaction score).

Question: What about the binding signal [4] of the same sequence?
Answer: The binding signal was 4.05 log2 enrichment (interaction score).

Question: And the binding signal [5]?
Answer: The binding signal was 4.43 log2 enrichment (interaction score).

Question: Which results are given for “GGCUAGAACUAGUGGAUCCCCCGGCGCCCGGCGGCUCGAGCCCGGGUAAGUGUAAAUAGUCUGCAUGCCGCCGGGCGCCAUGCCUGCAGGUCGACUCUAGAAAACAUG”?
Answer: binding signal [4]: 2.47 log2 enrichment (interaction score); binding signal [6]: 2.96 log2 enrichment (interaction score)

Question: Which binding signal [7] does the source give for “GGCUAGAACUAGUGGAUCCCCCGGCGCCCGGCGGCUCGAGCCCGGGUAAGUGUAAAAAGUCUGCAUGCCGCCGGGCGCCAUGCCUGCAGGUCGACUCUAGAAAACAUG” here?
Answer: The binding signal was 5.92 log2 enrichment (interaction score).

Question: What about the binding signal [8] of the same sequence?
Answer: Its binding signal is 3.51 log2 enrichment (interaction score).

Question: How did the binding signal [8] turn out when “GGCUAGAACUAGUGGAUCCCCCGGCGCCCGGCGGCUCGAGCCCGGGUAAGUGUAAAGAGUCUGCAUGCCGCCGGGCGCCAUGCCUGCAGGUCGACUCUAGAAAACAUG” was run?
Answer: Its binding signal is 4.57 log2 enrichment (interaction score).
